Here are results for 26 compounds from PubChem BioAssay (Tox21).

Results filed as inconclusive are left out. Active and inactive are the calls of the source. Unless noted, calls follow the shape of the dose curve; as a rule, active = well fitted curve in the direction sought with a large enough effect in the repeat runs; inconclusive = weak or mixed curves; inactive = no such curve, though single readings can be large; an effect the other way counts as inactive or inconclusive.

The nature of test [1]: qHTS assay to identify small molecule agonists of the peroxisome proliferator-activated receptor delta (PPARd) signaling pathway - cell viability counter screen (AID 743211). Also: nearly all actives have a fitted effect of over 55% in size. Also: potency is read from the fitted curve at half-maximal effect. The method, boiled down:
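Tox21 library compounds, delivered in DMSO, were incubated 17 h with PPARd-bla HEK293H cells; cytotoxicity was taken from CellTiter-Glo luminescence read 30 min after reagent addition.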

The nature of test [2]: qHTS assay to identify small molecule antagonists of the peroxisome proliferator-activated receptor delta (PPARd) signaling pathway - cell viability counter screen (AID 743213). Also: nearly all actives have a fitted effect of over 50% in size. Also: potency is read from the fitted curve at half-maximal effect. The method, boiled down:
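Cytotoxicity counter screen: CellTiter-Glo luminescence read 30 min after addition, in the same wells as the reporter assay. There, PPARd UAS-bla HEK293H cells (3000/well) were treated 17 h at 37 C with compound and 300 nM L165041.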
On the technique in general: Quantitative high-throughput screening tests each substance at several concentrations.

Test [3] deals with Peroxisome proliferator-activated receptor delta (Homo sapiens) (UniProt Q03181). In words: qHTS assay to identify small molecule antagonists of the peroxisome proliferator-activated receptor delta (PPARd) signaling pathway (AID 743215; active = well fitted inhibition curve with a large enough effect in the signal ratio in the repeat runs, not every such curve was filed as active; the % refers to the signal ratio;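 also: cells stimulated with agonist L165041 at 300 nM final during compound exposure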; also: potency is read from the fitted curve at half-maximal effect). The gist of the method: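 Agonist L165041 (300 nM final) added with compound to PPARd-bla HEK293H UAS-bla reporter cells; 17 h incubation at 37 C. Read-out: LiveBLAzer FRET substrate, 2 h at room temperature, fluorescence intensity.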
Sequence of Peroxisome proliferator-activated receptor delta (Homo sapiens) (Q03181 whole entry, looked up): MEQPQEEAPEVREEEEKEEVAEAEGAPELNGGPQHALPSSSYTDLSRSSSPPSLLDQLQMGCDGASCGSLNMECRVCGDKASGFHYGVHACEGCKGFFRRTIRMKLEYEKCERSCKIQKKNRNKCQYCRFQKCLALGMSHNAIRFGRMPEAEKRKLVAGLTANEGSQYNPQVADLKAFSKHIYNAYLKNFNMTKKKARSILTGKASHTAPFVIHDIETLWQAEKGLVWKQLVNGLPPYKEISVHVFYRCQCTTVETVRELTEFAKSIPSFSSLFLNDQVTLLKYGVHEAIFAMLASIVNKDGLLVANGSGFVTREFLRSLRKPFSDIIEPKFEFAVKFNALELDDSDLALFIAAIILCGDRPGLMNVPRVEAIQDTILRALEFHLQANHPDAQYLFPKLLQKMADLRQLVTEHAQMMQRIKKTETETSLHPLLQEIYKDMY

Test [4] concerns the target Bile acid receptor (Homo sapiens) (UniProt Q96RI1). Description: qHTS assay to identify small molecule antagonists of the farnesoid-X-receptor (FXR) signaling pathway (AID 743217; active = well fitted inhibition curve with a large enough effect in the signal ratio in the repeat runs, not every such curve was filed as active; the % refers to the signal ratio). The method, boiled down: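 Antagonist mode: chenodeoxycholic acid at 50 uM final stimulates a UAS-driven beta-lactamase reporter in HEK 293T FXR-bla cells during 16 h, 37C compound exposure. Read-out is FRET substrate fluorescence after 2 h at room temperature.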

A short description of test [5]: qHTS assay to identify small molecule agonists of the farnesoid-X-receptor (FXR) signaling pathway - cell viability counter screen (AID 743218). Also: nearly all actives have a fitted effect of over 45% in size. Also: potency is read from the fitted curve at half-maximal effect. The gist of the method: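 Viability counter screen in the same wells: CellTiter-Glo luminescence, 30 min room-temperature incubation, measured after the beta-lactamase read. Cells were GeneBLAzer FXR-UAS-bla HEK 293T, compound-treated 16 h at 37C.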

The target of test [6] is Bile acid receptor (Homo sapiens) (UniProt Q96RI1). In words: qHTS assay to identify small molecule agonists of the farnesoid-X-receptor (FXR) signaling pathway (AID 743220; active = well fitted activation curve with a large enough effect in the signal ratio in the repeat runs, not every such curve was filed as active; the % refers to the signal ratio). The method, boiled down: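 FXR-UAS-bla HEK 293T cells carrying a UAS-driven beta-lactamase reporter were plated for 5 h at 37C/5% CO2, then exposed to DMSO-dissolved Tox21 10K compounds for 16 h at 37C. A LiveBLAzer B/G FRET substrate was loaded for 2 h at room temperature before fluorescence reading.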
Sequence of Bile acid receptor (Homo sapiens) (Q96RI1 whole entry, looked up): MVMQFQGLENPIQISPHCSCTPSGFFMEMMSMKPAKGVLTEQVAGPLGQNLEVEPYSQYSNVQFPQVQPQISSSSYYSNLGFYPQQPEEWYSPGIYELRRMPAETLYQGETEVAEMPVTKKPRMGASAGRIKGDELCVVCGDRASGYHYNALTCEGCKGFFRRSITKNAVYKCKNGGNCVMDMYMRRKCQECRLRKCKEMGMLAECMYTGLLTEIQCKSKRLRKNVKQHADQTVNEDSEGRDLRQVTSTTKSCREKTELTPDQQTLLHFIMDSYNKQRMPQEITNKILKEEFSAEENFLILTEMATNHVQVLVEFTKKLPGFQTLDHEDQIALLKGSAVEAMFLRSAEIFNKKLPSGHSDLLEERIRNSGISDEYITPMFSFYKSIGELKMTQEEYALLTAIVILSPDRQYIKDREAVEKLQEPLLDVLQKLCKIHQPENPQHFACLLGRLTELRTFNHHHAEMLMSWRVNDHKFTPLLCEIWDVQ

A short description of test [7]: qHTS assay to identify small molecule antagonists of the farnesoid-X-receptor (FXR) signaling pathway - cell viability counter screen (AID 743221; active = well fitted cell-killing curve with a large enough effect in the repeat runs, not every such curve was filed as active; also: nearly all actives have a fitted effect of over 50% in size; also: potency is read from the fitted curve at half-maximal effect). The method, boiled down:
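Cytotoxicity is taken from ATP luminescence (CellTiter-Glo, 30 min, room temperature) in FXR-bla HEK 293T cells previously incubated 16 h at 37 C with compound and chenodeoxycholic acid at 50 uM final.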

In test [8] the target is Vitamin D3 receptor (Homo sapiens) (UniProt P11473). In words: qHTS assay to identify small molecule agonists of the vitamin D receptor (VDR) signaling pathway (AID 743222; calls by dose curve). The gist of the method:
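Agonist mode, beta-lactamase reporter: fluorescence from LiveBLAzer B/G FRET substrate (2 h, room temperature) read after 16 h compound treatment at 37 C of VDR-bla cells, which were pre-incubated 4 h after seeding.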

The target of test [9] is Peroxisome proliferator-activated receptor delta (Homo sapiens) (UniProt Q03181). Description: qHTS assay to identify small molecule agonists of the peroxisome proliferator-activated receptor delta (PPARd) signaling pathway (AID 743212; calls by dose curve). The method, boiled down:
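Read-out: beta-lactamase FRET fluorescence after 2 h room-temperature incubation with LiveBLAzer B/G substrate. Cells were HEK293H carrying a UAS-bla reporter for PPARd, treated at 37 C with DMSO-dissolved compounds.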

Test [10] deals with Vitamin D3 receptor (Homo sapiens) (UniProt P11473). In words: qHTS assay to identify small molecule antagonists of the vitamin D receptor (VDR) signaling pathway (AID 743223; active = well fitted inhibition curve with a large enough effect in the signal ratio in the repeat runs, not every such curve was filed as active; the % refers to the signal ratio). The gist of the method: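 Quantitative HTS in VDR-bla reporter cells stimulated with 1alpha,25-dihydroxyvitamin D3, 3 nM final. Compound exposure 16 h, 37C, 5% CO2. Read-out: beta-lactamase FRET substrate fluorescence, 2 h RT.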
Sequence of Vitamin D3 receptor (Homo sapiens) (P11473 whole entry, looked up): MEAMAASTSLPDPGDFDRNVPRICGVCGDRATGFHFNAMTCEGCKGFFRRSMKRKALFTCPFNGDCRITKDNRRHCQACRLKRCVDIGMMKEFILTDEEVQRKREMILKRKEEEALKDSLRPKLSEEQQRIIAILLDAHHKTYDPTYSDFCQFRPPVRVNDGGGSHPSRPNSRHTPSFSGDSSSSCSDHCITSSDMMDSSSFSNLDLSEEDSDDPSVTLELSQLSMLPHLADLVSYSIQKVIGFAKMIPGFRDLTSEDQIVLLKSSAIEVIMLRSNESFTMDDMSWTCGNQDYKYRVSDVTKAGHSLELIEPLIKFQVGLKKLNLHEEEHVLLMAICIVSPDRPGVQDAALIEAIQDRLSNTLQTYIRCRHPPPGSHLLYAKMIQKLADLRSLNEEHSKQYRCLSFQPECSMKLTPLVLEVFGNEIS

Consider `c1ccc(C[n+]2cccc3ccccc32)cc1`, for which the Potency result in [1], in test [2], in test [3], in test [4], in test [5] and in [6] was “inactive” each time. The Potency entry in [7] and in test [8] was “inactive” in each case.
Turning to `O=c1cc(-c2ccccc2)oc2ccc3ccccc3c12`, the Potency was 17.4 µM (active) in test [1], 13.8 µM (active) in test [2] and 8.71 µM (active) in test [5]. In addition, the Potency result in test [3] and in test [8] was “inactive” each time.
For `O=[N+]([O-])c1ccc(Nc2ccc(Nc3ccccc3)c(S(=O)(=O)O)c2)c([N+](=O)[O-])c1`, the Potency result in test [1], in [9], in test [5], in [7] and in test [8] was “inactive” throughout.
Turning to `CC(C)Nc1cccnc1N1CCN(C(=O)c2cc3cc(NS(C)(=O)=O)ccc3[nH]2)CC1`, the Potency result in test [1], in test [2], in test [4], in test [5], in test [7] and in test [8] was “inactive” throughout. For the same compound, the Potency result in test [10] is “inactive”.
For `C=C1CCC2CC1C2(C)C` (stereo unspecified), the Potency entry in test [1], in test [9], in test [5], in test [7] and in test [10] was “inactive” in each case.
In the case of `CC(=O)NC1(c2cccc(F)c2)CCN(CC[C@@]2(c3ccc(Cl)c(Cl)c3)CN(c3ccccc3)C(=O)CO2)CC1`, the Potency in test [1] was 13.8 µM (active); in test [2], 21.9 µM (active); in test [5] it was 15.5 µM (active); in test [7], 24.6 µM (active). In addition, the Potency entry in [6] and in [8] was “inactive” in each case.
For the compound `O=C(OC(=O)c1ccccc1)c1ccccc1`, the Potency result in test [1], in [9], in [3], in [5] and in test [7] was “inactive” each time.
On to `CCOC(=O)C1=C(C)NC(C)=C(C(=O)OC)C1c1cccc(Cl)c1Cl` (stereo unspecified), for which the Potency result in [1], in test [2], in [3], in test [4], in test [5] and in test [7] was “inactive” in each case.
For `CCCCCC#CC(=O)OC`, the Potency entry in [1], in [2], in [3], in test [5] and in test [7] was “inactive” each time.
`C=C(C)C(=O)OCCCCCCCCCCCCC`: the Potency entry in test [1], in test [9], in [3], in test [5] and in test [7] was “inactive” throughout.
With `C[C@]1(Cn2ccnn2)[C@H](C(=O)O)N2C(=O)C[C@H]2S1(=O)=O`, the Potency result in test [1], in test [2], in [5] and in test [6] was “inactive” in each case.
`CC(=O)OCC(=O)NCCCOc1cccc(CN2CCCCC2)c1`: the Potency result in [1], in test [9], in test [4], in [5], in test [6] and in test [7] was “inactive” each time. Besides, the Potency entry in test [10] is “inactive”.
Consider `CC1CC(OC(=O)C(O)c2ccccc2)CC(C)(C)N1C` (stereo unspecified), for which the Potency result in test [1], in test [9], in test [3], in test [5] and in test [7] was “inactive” each time.
Take `CS(=O)(=O)c1ccc(-c2cn3ccccc3n2)cc1`: the Potency in test [1] was 29.8 µM (active). Moreover, the Potency result in [9], in [3], in test [5], in test [7] and in test [10] was “inactive” throughout.
As to `CCOC(C)=O`, the Potency entry in test [1], in [9], in test [3], in [5], in test [7] and in test [8] was “inactive” each time. The Potency entry in [10] is “inactive”.
In the case of `Cc1c(C)c2c(c(C)c1OC(=O)CCC(=O)OCCO)CC[C@@](C)(CCC[C@H](C)CCC[C@H](C)CCCC(C)C)O2`, the Potency in test [1] is 33.5 µM (active). Besides, the Potency entry in test [9] and in test [6] was “inactive” each time.
Regarding `CCCCC(CC)COP(=O)(O)O` (stereo unspecified), the Potency result in [1], in test [2], in [5] and in test [6] was “inactive” each time.
For the compound `O=C(O)CCc1nc(-c2ccccc2)c(-c2ccccc2)o1`, the Potency entry in test [1], in test [2], in test [3], in test [5], in test [7] and in test [8] was “inactive” throughout.
As for `C[C@H]1C[C@H](O)c2ccsc2S1(=O)=O`, the Potency entry in test [1], in [9], in test [3], in [5] and in test [7] was “inactive” throughout.
In the case of `Cc1ccc(Cl)c(Nc2ccccc2C(=O)O)c1Cl`, the Potency result in test [1], in test [2], in test [4], in [5] and in [6] was “inactive” in each case.
As to `COC(=O)[C@H]1[C@H]2C[C@@H]3c4[nH]c5cc(OC)ccc5c4CCN3C[C@H]2C[C@@H](OC(=O)/C=C/c2ccc(O)c(OC)c2)[C@@H]1OC`, the Potency in test [1] is 8.41 µM (active); in [2] it was 10.6 µM (active); in test [5], 8.41 µM (active). Moreover, the Potency result in test [6] is “inactive”.
Regarding `C1C[C@@H]2[C@H]3CC[C@H](C3)[C@@H]2C1`, the Potency result in test [1], in test [2], in test [3], in [5], in test [7] and in [8] was “inactive” throughout. For the same compound, the Potency result in test [10] is “inactive”.
Turning to `Cc1cc2c(OCC(CNC(C)(C)C)OC(=O)c3ccccc3)cccc2[nH]1` (stereo unspecified), the Potency result in test [1], in test [2], in test [3], in test [5], in [7] and in test [8] was “inactive” in each case. Further, the Potency entry in test [10] is “inactive”.
With `O=C(OCC(O)CO)c1ccccc1Nc1ccnc2cc(Cl)ccc12` (stereo unspecified), the values for the Potency in test [1] and in test [2] were 33.5 µM (active) and 26.6 µM (active), respectively.
Consider `C[C@@H]1CN(CCCn2c3ccccc3c3ccccc32)C[C@H](C)N1`, for which the Potency is 10.6 µM (active) in [1], 9.44 µM (active) in test [2], 29.8 µM (active) in test [3] and 15 µM (active) in test [5].
With `O=C(Cn1ccnc1[N+](=O)[O-])NCCO`, the Potency result in test [1], in test [2], in test [3], in test [4], in test [5] and in test [6] was “inactive” each time. The Potency entry in [8] and in [10] was “inactive” each time.
